From the supplement of paper PMC8728848
About 410 targets per protein were measured; listed, in parts, are those with the strongest signals and a random draw of the rest.

Key:
Assay in all cases: glycan array binding signal (z-score within array); higher = stronger binding
Settings in all cases: glycan notation: IUPAC condensed, linker removed
[1] = molecular target: Fuc(a1-2)Gal(b1-3)GlcNAc(b1-2)Man(a1-3)[Fuc(a1-2)Gal(b1-3)GlcNAc(b1-2)Man(a1-6)]Man(b1-4)GlcNAc(b1-4)GlcNAc
Outline: (§1)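 Columns mapping to the same glycan were averaged after glycan names were converted to IUPAC-condensed notation. The data come from 3228 arrays in the Consortium for Functional Glycomics database, limited to those with an available protein sequence. Binding is reported as a within-array Z-score averaged across arrays of one protein sequence and across linkers.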

[2] = molecular target: Fuc(a1-2)Gal(b1-3)GlcNAc(b1-3)GalNAc
Outline: as §1

[3] = molecular target: Fuc(a1-2)Gal(b1-3)GlcNAc(b1-3)[Fuc(a1-2)Gal(b1-3)GlcNAc(b1-6)]GalNAc
Outline: as §1

[4] = molecular target: Fuc(a1-2)Gal(b1-3)GlcNAc(b1-3)[Gal(b1-4)GlcNAc(b1-6)]Gal(b1-4)Glc
Outline: as §1

[5] = molecular target: Fuc(a1-2)Gal(b1-3)[Fuc(a1-4)]GlcNAc(b1-2)Man(a1-3)[Fuc(a1-2)Gal(b1-3)[Fuc(a1-4)]GlcNAc(b1-2)Man(a1-6)]Man(b1-4)GlcNAc(b1-4)[Fuc(a1-6)]GlcNAc(b1-4)[Fuc(a1-6)]GlcNAc
Outline: as §1

[6] = molecular target: Fuc(a1-2)Gal(b1-4)GlcNAc
Outline: as §1

[7] = molecular target: Fuc(a1-2)Gal(b1-4)GlcNAc(b1-2)Man(a1-3)[Fuc(a1-2)Gal(b1-4)GlcNAc(b1-2)Man(a1-6)]Man(b1-4)GlcNAc(b1-4)GlcNAc
Outline: as §1

[8] = molecular target: Fuc(a1-2)Gal(b1-4)[Fuc(a1-3)]GlcNAc(b1-3)GalNAc
Outline: as §1

[9] = molecular target: Fuc(a1-2)[Gal(a1-3)]Gal(b1-3)GlcNAc
Outline: as §1

[10] = molecular target: Fuc(a1-2)[Gal(a1-3)]Gal(b1-3)GlcNAc(b1-2)Man(a1-3)[Fuc(a1-2)[Gal(a1-3)]Gal(b1-3)GlcNAc(b1-2)Man(a1-6)]Man(b1-4)GlcNAc(b1-4)GlcNAc
Outline: as §1

[11] = molecular target: Fuc(a1-2)[Gal(a1-3)]Gal(b1-4)GlcNAc(b1-6)GalNAc
Outline: as §1

[12] = molecular target: Fuc(a1-2)[GalNAc(a1-3)]Gal(b1-4)GlcNAc(b1-3)Gal(b1-4)GlcNAc(b1-3)Gal(b1-4)GlcNAc
Outline: as §1

[13] = molecular target: Gal(b1-3)GalNAc(b1-3)Gal(a1-4)Gal(b1-4)Glc
Outline: as §1

[14] = molecular target: Gal(b1-3)GlcNAc(b1-2)Man(a1-3)[Gal(b1-3)GlcNAc(b1-2)Man(a1-6)]Man(b1-4)GlcNAc(b1-4)GlcNAc
Outline: as §1

[15] = molecular target: Gal(b1-3)GlcNAc(b1-2)Man(a1-3)[Gal(b1-3)GlcNAc(b1-2)Man(a1-6)]Man(b1-4)GlcNAc(b1-4)[Fuc(a1-6)]GlcNAc
Outline: as §1

[16] = molecular target: Gal(b1-3)GlcNAc(b1-2)[Gal(b1-3)GlcNAc(b1-6)]Man(a1-6)[Gal(b1-3)GlcNAc(b1-2)Man(a1-3)]Man(b1-4)GlcNAc(b1-4)GlcNAc
Outline: as §1

[17] = molecular target: Gal(b1-3)[Fuc(a1-4)]GlcNAc
Outline: as §1

[18] = molecular target: Gal(b1-4)Gal
Outline: as §1

[19] = molecular target: Gal(b1-4)GlcNAc(a1-6)Gal(b1-4)GlcNAc
Outline: as §1

[20] = molecular target: Gal(b1-4)GlcNAc(b1-2)Man(a1-3)[Gal(b1-4)GlcNAc(b1-2)Man(a1-6)]Man(b1-4)GlcNAc(b1-4)GlcNAc
Outline: as §1

[21] = molecular target: Gal(b1-4)GlcNAc(b1-2)Man(a1-3)[GlcNAc(b1-4)][Gal(b1-4)GlcNAc(b1-2)Man(a1-6)]Man(b1-4)GlcNAc(b1-4)GlcNAc
Outline: as §1

[22] = molecular target: Gal(b1-4)GlcNAc(b1-2)Man(a1-6)[GlcNAc(b1-2)Man(a1-3)]Man(b1-4)GlcNAc(b1-4)GlcNAc
Outline: as §1

[23] = molecular target: Gal(b1-4)GlcNAc(b1-2)[Gal(b1-4)GlcNAc(b1-4)]Man(a1-3)[GlcNAc(b1-4)][Gal(b1-4)GlcNAc(b1-2)Man(a1-6)]Man(b1-4)GlcNAc(b1-4)GlcNAc
Outline: as §1

[24] = molecular target: GalNAc6S(b1-4)GlcNAc
Outline: as §1

[25] = molecular target: GlcA(b1-6)Gal
Outline: as §1

[26] = molecular target: GlcNAc(a1-4)Gal(b1-4)GalNAc
Outline: as §1

[27] = molecular target: GlcNAc(b1-2)Man(a1-3)[GlcNAc(b1-2)Man(a1-6)]Man(b1-4)GlcNAc(b1-4)GlcNAc
Outline: as §1

[28] = molecular target: GlcNAc(b1-2)[GlcNAc(b1-4)]Man(a1-3)[GlcNAc(b1-2)Man(a1-6)]Man(b1-4)GlcNAc(b1-4)GlcNAc
Outline: as §1

[29] = molecular target: GlcNAc(b1-3)Fuc
Outline: as §1

[30] = molecular target: Man(a1-2)Man(a1-3)[Man(a1-2)Man(a1-6)]Man(a1-6)[Man(a1-2)Man(a1-2)Man(a1-3)]Man
Outline: as §1

[31] = molecular target: Neu5Ac(a2-3)Gal(b1-3)[Fuc(a1-4)]GlcNAc(b1-3)Gal(b1-3)[Fuc(a1-4)]GlcNAc
Outline: as §1

[32] = molecular target: Neu5Ac(a2-3)Gal(b1-4)GlcNAc(b1-3)Gal(b1-4)[Fuc(a1-3)]GlcNAc
Outline: as §1

[33] = molecular target: Neu5Ac(a2-3)GalNAc
Outline: as §1

[34] = molecular target: Neu5Ac(a2-6)Gal(b1-4)GlcNAc(b1-2)Man(a1-3)[GlcNAc(b1-4)][Neu5Ac(a2-6)Gal(b1-4)GlcNAc(b1-2)Man(a1-6)]Man(b1-4)GlcNAc(b1-4)GlcNAc
Outline: as §1

[35] = molecular target: Neu5Ac(a2-6)Gal(b1-4)GlcNAc(b1-2)Man(a1-6)[Gal(b1-4)GlcNAc(b1-2)Man(a1-3)]Man(b1-4)GlcNAc(b1-4)GlcNAc
Outline: as §1

[36] = molecular target: Neu5Ac(a2-6)Gal(b1-4)GlcNAc(b1-2)Man(a1-6)[GlcNAc(b1-2)Man(a1-3)]Man(b1-4)GlcNAc(b1-4)GlcNAc
Outline: as §1

[37] = molecular target: Neu5Ac(a2-6)Gal(b1-4)GlcNAc(b1-2)Man(a1-6)[Man(a1-3)]Man(b1-4)GlcNAc(b1-4)GlcNAc
Outline: as §1

[38] = molecular target: Neu5Ac(a2-6)Gal(b1-4)GlcNAc(b1-6)GalNAc
Outline: as §1

[39] = molecular target: Neu5Ac(a2-8)Neu5Ac(a2-8)Neu5Ac
Outline: as §1

[40] = molecular target: Neu5Ac9Ac(a2-6)Gal(b1-4)GlcNAc
Outline: as §1

B1: CAA (Caragana arborescens) (protein)
chain: VAVEFDTFDNPDWDPRTKHIGIDVNSIRSNKTTQWGFWNRQVADVDISYEASSKTLNVSLYYPGESYIVTDVVDLKDILPEWVRIGF
[1]
  glycan array binding signal (z-score): 4.07
[2]
  glycan array binding signal (z-score): -0.244
[3]
  glycan array binding signal (z-score): -0.242
[4]
  glycan array binding signal (z-score): -0.249
[5]
  glycan array binding signal (z-score): 1.03
[6]
  glycan array binding signal (z-score): -0.242
[7]
  glycan array binding signal (z-score): 2.51
[8]
  glycan array binding signal (z-score): -0.238
[9]
  glycan array binding signal (z-score): -0.238
[10]
  glycan array binding signal (z-score): 3.82
[11]
  glycan array binding signal (z-score): -0.248
[12]
  glycan array binding signal (z-score): -0.233
[13]
  glycan array binding signal (z-score): -0.24
[14]
  glycan array binding signal (z-score): 6.61
[15]
  glycan array binding signal (z-score): 5.29
[16]
  glycan array binding signal (z-score): 5.63
[17]
  glycan array binding signal (z-score): -0.24
[18]
  glycan array binding signal (z-score): -0.24
[19]
  glycan array binding signal (z-score): -0.241
[20]
  glycan array binding signal (z-score): 4.25
[21]
  glycan array binding signal (z-score): -0.106
[22]
  glycan array binding signal (z-score): 5.87
[23]
  glycan array binding signal (z-score): -0.239
[24]
  glycan array binding signal (z-score): -0.252
[25]
  glycan array binding signal (z-score): -0.239
[26]
  glycan array binding signal (z-score): -0.239
[27]
  glycan array binding signal (z-score): 5.92
[28]
  glycan array binding signal (z-score): 7.33
[29]
  glycan array binding signal (z-score): -0.246
[30]
  glycan array binding signal (z-score): -0.246
[31]
  glycan array binding signal (z-score): -0.24
[32]
  glycan array binding signal (z-score): -0.242
[33]
  glycan array binding signal (z-score): -0.243
[34]
  glycan array binding signal (z-score): -0.251
[35]
  glycan array binding signal (z-score): 3.9
[36]
  glycan array binding signal (z-score): 5.95
[37]
  glycan array binding signal (z-score): 0.262
[38]
  glycan array binding signal (z-score): -0.236
[39]
  glycan array binding signal (z-score): -0.249
[40]
  glycan array binding signal (z-score): -0.245
